Assay results from PubChem BioAssay (NCATS).
Results filed as inconclusive are left out. Activity calls are given as the source filed them. Calls come from the whole dose curve; as a rule, active = well fitted cell-killing curve with a large enough effect; inconclusive = small, poorly fitted or top-dose-only effect, or effect the other way; inactive = flat fitted curve, though single readings scatter.

Assays:
Assay in all cases: Primary qHTS to identify gynecologic anti-cancer compounds using libraries of approved drugs and bioactive compounds (AID 1345084); note: nearly all actives have a fitted effect of over 55% in size
C33A = settings: Gynecologic cancer cell panel viability, ATPlite luminescence, 48 h; series mostly up to 57.5 µM
Method in brief: (§1)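 Cell viability after 48 h drug treatment, ATPlite luminescence readout; five doses.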

CAOV3 = settings: Gynecologic cancer cell panel viability, ATPlite luminescence, 48 h; series mostly up to 57.5 µM
Method in brief: as §1

CASKI = settings: Gynecologic cancer cell panel viability, ATPlite luminescence, 48 h; series mostly up to 57.5 µM
Method in brief: as §1

Es-2 = settings: Gynecologic cancer cell panel viability, ATPlite luminescence, 48 h; series mostly up to 57.5 µM
Method in brief: as §1

HeLa = settings: Gynecologic cancer cell panel viability, ATPlite luminescence, 48 h; series mostly up to 57.5 µM
Method in brief: as §1

Hek293T = settings: Gynecologic cancer cell panel viability, ATPlite luminescence, 48 h, control line for the selectivity index; series mostly up to 57.5 µM
Method in brief: as §1

JEG-3 = settings: Gynecologic cancer cell panel viability, ATPlite luminescence, 48 h; series mostly up to 57.5 µM
Method in brief: as §1

OV90 = settings: Gynecologic cancer cell panel viability, ATPlite luminescence, 48 h; series mostly up to 57.5 µM
Method in brief: as §1

PA-1 = settings: Gynecologic cancer cell panel viability, ATPlite luminescence, 48 h; series mostly up to 57.5 µM
Method in brief: as §1

SKOV3 = settings: Gynecologic cancer cell panel viability, ATPlite luminescence, 48 h; series mostly up to 57.5 µM
Method in brief: as §1

Tov-21-G = settings: Gynecologic cancer cell panel viability, ATPlite luminescence, 48 h; series mostly up to 57.5 µM
Method in brief: as §1

Tov112D = settings: Gynecologic cancer cell panel viability, ATPlite luminescence, 48 h; series mostly up to 57.5 µM
Method in brief: as §1

Measured: Potency

COc1cc(C)c(C(=O)O[C@H]2[C@@H](OC(C)=O)[C@H](n3ccc(=O)[nH]c3=O)O[C@@H]2CO)c(OC)c1
inactive: all assays above

CC(=O)OC1C(O)C2C(C)C3=CC(=O)OC3(O)CC2C2(C)CCCC(C)(CO)C12 (stereo unspecified)
inactive: all assays above

C=C1CCCC2(C)CC3(OC)OC(=O)C(C)=C3CC12 (stereo unspecified)
inactive: all assays above

CC(=O)N1CCc2ccc(O)c(OC3OC(COC4OCC(O)(CO)C4O)C(O)C(O)C3O)c2C1Cc1ccc(O)cc1 (stereo unspecified)
inactive: all assays above

COc1cc(C(=O)OC[C@@]2(O)CO[C@@H](O[C@H]3[C@H](Oc4ccc(C(=O)O)cc4OC)O[C@H](CO)[C@@H](O)[C@@H]3O)[C@@H]2O)ccc1O
inactive: all assays above

C[C@@H]1C(=O)O[C@H]2[C@@H](O)C34[C@H]5C[C@@H](C(C)(C)C)C36[C@@H](OC(=O)[C@@H]6O)O[C@@]4(C(=O)O5)[C@@]12O (stereo partly specified)
inactive: all assays above

CC(C)=CC/C=C(\C)[C@H]1CC[C@]2(C)[C@@H]1[C@H](O)C[C@@H]1[C@@]3(C)CC[C@H](O)C(C)(C)[C@@H]3[C@@H](O[C@@H]3O[C@H](CO)[C@@H](O)[C@H](O)[C@H]3O)C[C@]12C
inactive: all assays above

O=C(COc1cccc2c(=O)[nH]ccc12)c1ccccc1
inactive: all assays above

C/C1=C\C[C@]2(C)C(=O)C(O)=C([C@H](C)CO)[C@H]2C/C=C(\C)[C@@H](O)CC/C(C)=C/CC1
inactive: all assays above

CC(O)CCC1C(CO[C@@H]2O[C@H](CO)[C@@H](O)[C@H](O)[C@H]2O)CC(O)CC1(C)C (stereo partly specified)
inactive: all assays above

CC1CC[C@]2(C(=O)O)CC[C@]3(C(=O)O)C(=CCC4[C@@]5(C)CC[C@H](OC6OC(C)C(O)C(OC7OC(CO)C(O)C(O)C7O)C6O)C(C)(C)C5CC[C@]43C)C2C1C (stereo partly specified)
inactive: all assays above

CC(=O)OC[C@]12[C@H](OC(C)=O)C(=O)[C@@H]3[C@@H](OC(C)=O)[C@@]14O[C@@]3(C)COC(=O)c1cccnc1[C@@H](C)[C@H](C)C(=O)O[C@@H]([C@H](O)[C@@H]2OC(C)=O)[C@]4(C)O
inactive: all assays above

CC(C)c1ccc2c(c1)C(=O)CC1[C@@](C)(C(=O)O)CCC[C@]21C (stereo partly specified)
inactive: all assays above
